Some test systems named below: NCI-H23 lung; NCI-H226 lung; NCI-H322M lung; HOP-62 NSCLC; NCI-H460 lung; HOP-92 NSCLC; NCI-H522 lung; A549/ATCC NSCLC; 786-0 renal; COLO 205 colon; DU-145 prostate; K-562 leukemia; MALME-3M melanoma; RXF 393 renal; SF-268 CNS; SF-295 CNS; SF-539 CNS; UACC-257 melanoma; M14 melanoma; MDA-MB-231 breast.
Holding throughout (test): NCI-60 one-dose screen, 48 h (100 = growth as untreated, 0 = no growth, -100 = all killed)
Common to all, as to settings: 10 µM unless noted

The panel holds about 83,000 compounds, 20% with a hit somewhere; the sample as a whole holds those more often.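 Values shown are percent growth following 48 h exposure of cells in 96-well plates to a single concentration of compound; below 10 was considered active.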 Values without a mark were called inactive. The source made the active and inactive calls.

Take `O=C(/C(Cl)=N/O)c1ccc(-c2ccccc2)cc1`: the growth with NCI-H23 lung was 93.4%; with NCI-H226 lung it was 88.7%; in the assay on NCI-H322M lung it was 94.3%; in the assay with HOP-62 NSCLC, 96.4%; in the assay with NCI-H460 lung, 107%; with HOP-92 NSCLC it was 82.1%. Also, the growth in the assay on NCI-H522 lung was 30.7%; in the assay on A549/ATCC NSCLC it was 107%; with 786-0 renal, -80.7% (active); in the assay on COLO 205 colon it was 85.5%; in the assay on DU-145 prostate, 109%; in the assay on K-562 leukemia, 63.8%. The growth in the assay with MALME-3M melanoma is 24.8%; with RXF 393 renal it was 95.4%; with SF-268 CNS it was 101%; in the assay with SF-295 CNS, 104%; in the assay with SF-539 CNS, 96.4%; in the assay on UACC-257 melanoma, 99.7%. In the assay on M14 melanoma, the growth was 96.7%.
For the molecule `CN(C)c1ccc(/C=C/c2ccnc3ccccc23)cc1`, the growth in the assay with NCI-H23 lung is 58.6%; with NCI-H226 lung, 23.5%; in the assay on NCI-H322M lung, 97.3%; in the assay on HOP-62 NSCLC, 61.8%; with NCI-H460 lung it was 21.7%; in the assay with HOP-92 NSCLC, 27.2%. The growth with NCI-H522 lung is -24% (active); in the assay with A549/ATCC NSCLC, 24.7%; in the assay with 786-0 renal, 54.7%; in the assay on COLO 205 colon, 40.6%; in the assay with DU-145 prostate, 78.1%; in the assay on K-562 leukemia it was 25.1%. Also, the growth in the assay on MALME-3M melanoma is 60.2%; in the assay on MDA-MB-231 breast it was 57.4%; in the assay with SF-268 CNS it was 70%; with SF-295 CNS, 31.7%; with SF-539 CNS, 47.2%; with UACC-257 melanoma, 41.9%. Besides, the growth in the assay with M14 melanoma was 44.3%.
`CC(C)(C)CC(C)(C)c1ccc(OCCOCCSC(=N)N)cc1`: the growth in the assay with NCI-H23 lung was 30.8%; in the assay with NCI-H226 lung, 92.4%; with NCI-H322M lung, 67.9%; in the assay with HOP-62 NSCLC, 96.1%; in the assay with NCI-H460 lung, 23.4%; in the assay with HOP-92 NSCLC, 37%. The growth with NCI-H522 lung is -3.81% (active); in the assay with A549/ATCC NSCLC it was 68.8%; in the assay on 786-0 renal it was -36% (active); in the assay on COLO 205 colon, -80.6% (active); with DU-145 prostate it was 53.8%; with K-562 leukemia, 3.14% (active). In addition, the growth in the assay with MALME-3M melanoma is -60.8% (active); in the assay on RXF 393 renal, -36.3% (active); in the assay with SF-268 CNS, 69%; in the assay on SF-295 CNS, 36.9%; in the assay with SF-539 CNS, 64.3%; in the assay with UACC-257 melanoma, 73%. Moreover, the growth in the assay with M14 melanoma is -67.7% (active).
As to `CCC[CH2][Sn]1([CH2]CCC)[O]C2C(CO)OC(n3ccc(N)nc3=O)C2[O]1` (configuration not stated), the growth is -42.1% (active) in the assay on NCI-H23 lung; -93.9% (active) in the assay with NCI-H226 lung; 33.3% with NCI-H322M lung; 22.7% in the assay with HOP-62 NSCLC; 12.1% in the assay with NCI-H460 lung; -56.3% (active) in the assay on HOP-92 NSCLC. Further, the growth was -78.9% (active) in the assay on NCI-H522 lung; 68.1% with A549/ATCC NSCLC; -89.9% (active) in the assay on 786-0 renal; -79.4% (active) in the assay with COLO 205 colon; 2.15% (active) in the assay on DU-145 prostate; -17.7% (active) in the assay on K-562 leukemia. In addition, the growth with MALME-3M melanoma is -71.7% (active); in the assay with MDA-MB-231 breast it was -68.8% (active); in the assay with SF-268 CNS, -89.2% (active); with SF-539 CNS it was -64.2% (active); with UACC-257 melanoma, -87.3% (active); in the assay with M14 melanoma it was -47.2% (active).
Regarding `CC1=CC(=NC(=O)CBr)C=C/C1=N\S(=O)(=O)c1ccccc1`, the growth is 80.2% with NCI-H23 lung; 68.3% in the assay on NCI-H226 lung; 107% in the assay with NCI-H322M lung; 75.1% with HOP-62 NSCLC; 98.4% in the assay with NCI-H460 lung; 52.9% with HOP-92 NSCLC. Moreover, the growth in the assay with NCI-H522 lung is -80.4% (active); in the assay with A549/ATCC NSCLC it was 87%; with 786-0 renal, 53.6%; with COLO 205 colon, 59.5%; with DU-145 prostate it was 76.8%; in the assay with MALME-3M melanoma it was 21.9%. In addition, the growth in the assay on MDA-MB-231 breast is 67.5%; in the assay with RXF 393 renal, 82.4%; in the assay on SF-268 CNS, 64.8%; in the assay with SF-539 CNS it was 91.6%; in the assay with M14 melanoma it was 72.8%.
As to `CC(=O)c1c(O)c(C)c(O)c2c1OC1=CC(=O)C(C(C)=O)C(=O)C12C` (configuration not stated), the growth with NCI-H23 lung was 79.1%; with NCI-H226 lung it was 88.6%; in the assay with NCI-H322M lung, 60.3%; in the assay on HOP-62 NSCLC, 74.3%; in the assay with NCI-H460 lung it was 89.1%; in the assay with HOP-92 NSCLC it was -0.143% (active). The growth was 71.7% in the assay with NCI-H522 lung; 96% with A549/ATCC NSCLC; 69.9% in the assay with 786-0 renal; 107% in the assay on DU-145 prostate; 68.9% with K-562 leukemia; 79.4% in the assay on MALME-3M melanoma. Further, the growth in the assay on MDA-MB-231 breast is 96.3%; in the assay with RXF 393 renal, 105%; with SF-268 CNS, 88.9%; in the assay with SF-295 CNS, 16.7%; in the assay on SF-539 CNS it was 98%; with UACC-257 melanoma, 97.8%. Moreover, the growth in the assay with M14 melanoma was 67.6%.
Consider `Cc1cc(C(N)=O)cc(C)c1C(=O)OCCCl`, for which the growth is 104% in the assay with NCI-H23 lung; 105% in the assay on NCI-H226 lung; 97.2% with NCI-H322M lung; 93.9% in the assay on HOP-62 NSCLC; 101% in the assay on NCI-H460 lung; 90.1% in the assay on HOP-92 NSCLC. Also, the growth in the assay on NCI-H522 lung is 101%; with 786-0 renal, 100%; with COLO 205 colon, 111%; in the assay on DU-145 prostate it was 99.2%; in the assay on K-562 leukemia it was 93.6%; in the assay with MALME-3M melanoma, 101%. In addition, the growth in the assay on MDA-MB-231 breast is 105%; in the assay on RXF 393 renal it was 117%; in the assay on SF-268 CNS, 95%; in the assay with SF-295 CNS, 99.7%; with SF-539 CNS, 101%; with M14 melanoma it was 108%.
For `O=C(CCl)N1c2ccccc2Sc2c1ccc1ccccc21`, the growth is 48.6% in the assay with NCI-H23 lung; 68.1% with NCI-H226 lung; 106% in the assay on NCI-H322M lung; 90.6% in the assay on HOP-62 NSCLC; 81.7% in the assay on NCI-H460 lung; 64.6% in the assay on HOP-92 NSCLC. For the same molecule, the growth with NCI-H522 lung is -79.2% (active); in the assay with A549/ATCC NSCLC, 95.2%; with 786-0 renal, 88.9%; with COLO 205 colon, 65.7%; with DU-145 prostate, 93.9%; in the assay with K-562 leukemia, 55.7%. The growth was 76.4% in the assay with MDA-MB-231 breast; 70.4% in the assay with RXF 393 renal; 70.4% in the assay on SF-268 CNS; 94.5% in the assay on SF-295 CNS; 84.7% with SF-539 CNS; 89.4% in the assay on UACC-257 melanoma. The growth in the assay with M14 melanoma is 61.1%.
For `Oc1ccc2c(c1)CCc1ccccc1-2`, the growth with NCI-H23 lung was 108%; in the assay with NCI-H226 lung, 93.5%; with NCI-H322M lung it was 110%; with HOP-62 NSCLC, 83.3%; in the assay with NCI-H460 lung, 106%; with HOP-92 NSCLC, 97.4%. For the same molecule, the growth with NCI-H522 lung is 100%; in the assay with A549/ATCC NSCLC it was 98.1%; in the assay on 786-0 renal, 88.1%; with COLO 205 colon, 106%; in the assay with DU-145 prostate, 109%; in the assay with K-562 leukemia, 121%. Also, the growth was 111% in the assay with MDA-MB-231 breast; 92.6% with RXF 393 renal; 92.1% in the assay with SF-268 CNS; 96.3% in the assay on SF-295 CNS; 89.9% in the assay on SF-539 CNS; 99.2% with UACC-257 melanoma. In addition, in the assay on M14 melanoma, the growth was 102%.

These data come from PubChem BioAssay (NCI).
